Screen size: about 63,000 compounds; about 1,100 (1.7%) were called active. Many of the other results were omitted from the sample, so actives are more common in it than they were. Results with a measured potency or affinity are listed apart. A number with no mark means an inactive call.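 How the source made its calls: active means compounds whose percent cytotoxicity in the single-dose primary screen, scaled between solvent and toxic-drug controls, exceeds 50; inactive means the rest.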

A short description of the assay: viability loss of HPDE-C7K cells – cell-based, fluorescence, HTS, primary screen (AID 431).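 Further: 0% = DMSO solvent wells and 100% = doxorubicin-treated wells.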 The settings on record: HPDE-C7K KRASV12 cells, Alamar Blue viability, 48 h; at 10 µM; stronger effect = higher value.
`CCCn1nc(CC(=O)O)c2ccccc2c1=O`: the cytotoxicity was 0.6%.

On to `c1ccc(Nc2ncnc3c2oc2ccccc23)cc1`, for which the cytotoxicity is -10%.

As to `COc1ccccc1-c1cc(C(F)(F)F)nc(N2CCCC2)n1`, the cytotoxicity is -16.5%.

With `Cn1c(-c2ccc3c(c2)OCO3)cnc1NCc1ccccc1`, the cytotoxicity was -4.5%.

Consider `Cc1c(C(=O)OCc2ccccc2)[nH]c2c1C(=O)CC(c1ccco1)C2` (centres undefined), for which the cytotoxicity is 68.1% (active).

Consider `O=C(Nc1ccc2c(c1)oc1ccccc12)c1ccncc1`, for which the cytotoxicity was 7.8%.

For the compound `COc1ccccc1-c1cc(C(F)(F)F)nc(N2CCOCC2)n1`, the cytotoxicity is -4.5%.

In the case of `COc1ccccc1-n1c(=O)oc2ccc(Cl)cc2c1=O`, the cytotoxicity was 53.6% (active).

Take `CCOc1cccc(-c2nc3cc(C)ccc3o2)c1`: the cytotoxicity is -4.3%.

With `COC(=O)Cc1csc(N)n1`, the cytotoxicity is -19.5%.

In the case of `CCC1CCCCN1S(=O)(=O)c1ccc(C(=O)Nc2nnc(-c3cccs3)o2)cc1` (centres undefined), the cytotoxicity was 11.8%.

Regarding `CCCCn1c(SCC(=O)OCC)nc2c1c(=O)[nH]c(=O)n2C`, the cytotoxicity is 2.4%.

Consider `CCN(CC)C(=O)Oc1ccc2c(=O)c(-c3ccc(OC)cc3)coc2c1`, for which the cytotoxicity is -3.7%.

Consider `CCOC(=O)C1CCCN(CCC(C)c2ccccc2)C1` (centres undefined), for which the cytotoxicity was 20.5%.

Regarding `O=S(=O)(c1ccc(-c2ccccc2)cc1)N1CCOCC1`, the cytotoxicity was 3.5%.

For the compound `CC1=C(C(=O)Nc2ccccc2)C(c2ccco2)C(C#N)=C(SCc2ccccc2)N1` (centres undefined), the cytotoxicity was 57.7% (active).

In the case of `Cc1onc(-c2ccccc2)c1C(=O)Nc1ccccc1N1CCOCC1`, the cytotoxicity was 4.2%.

Turning to `O=C(O)c1ccc(CN2C(=O)CSC2=S)cc1`, the cytotoxicity was -5.7%.

As to `CCc1ccc2c(COn3nnc4ccc(S(=O)(=O)N(C)C)cc43)cc(=O)oc2c1`, the cytotoxicity is 62% (active).

With `CCS(=O)(=O)c1nnnn1-c1ccccc1S(C)(=O)=O`, the cytotoxicity is 36.8%.

Regarding `O=C(OCCN(C1=NS(=O)(=O)c2ccccc21)c1ccc(Cl)cc1)c1ccco1`, the cytotoxicity is -16.8%.

Consider `CC1CCc2nc(NC(=O)CN3CCN(Cc4ccc5c(c4)OCO5)CC3)sc2C1` (centres undefined), for which the cytotoxicity is 56.9% (active).

Regarding `CN(C)c1ccc(NC(=O)CN2CCC(C(=O)c3ccc(F)cc3)CC2)cc1`, the cytotoxicity is 10.1%.

For the compound `CCn1c(COc2ccccc2)nnc1SCC(=O)C(C)(C)C`, the cytotoxicity is 16.4%.

For the compound `Cc1ccccc1Cc1c(C)nc2c(C(=O)N3CCN(Cc4ccc5c(c4)OCO5)CC3)cnn2c1C`, the cytotoxicity is -9.2%.

`O=C(Nc1nc2c(s1)CCc1ccccc1-2)c1ccco1`: the cytotoxicity was 5.1%.

Regarding `CCC(C)n1nccc1NC(=O)C(C)OC(=O)c1cc2ccccc2[nH]1` (centres undefined), the cytotoxicity was 7%.

Take `CCOC(=O)COc1ccc2nsnc2c1Cl`: the cytotoxicity was 2.6%.

As for `COC(=O)c1[nH]c2c(c1C)C(=O)CC(c1cc(OC)ccc1OC)C2` (centres undefined), the cytotoxicity was 18.9%.

As for `O/N=C1/CCCCc2sccc21`, the cytotoxicity is -23.7%.

Take `Cc1cc2cc(CN(Cc3ccc4c(c3)OCO4)Cc3nnnn3C3CCCC3)c(=O)[nH]c2cc1C`: the cytotoxicity is 2.4%.

Consider `COc1ccccc1-c1cn(S(=O)(=O)c2ccc(F)cc2)nc1N`, for which the cytotoxicity was 2%.

On to `COc1ccc(Cl)cc1S(=O)(=O)N1CCN(C(=O)c2cc(OC)c(OC)c(OC)c2)CC1`, for which the cytotoxicity was -3.4%.

Consider `COc1ccc(CNC(=O)Cc2ccc(OC)c(S(=O)(=O)N3CCOCC3)c2)cc1`, for which the cytotoxicity is 3.6%.

Consider `C=CCN1C(=O)c2ccccc2Sc2ccc(C(=O)N3CCN(C)CC3)cc21`, for which the cytotoxicity was -13.7%.

Turning to `C=CCOC(=O)C(C#N)c1nc2ccccc2nc1N1CCN(c2ccccc2OCC)CC1` (centres undefined), the cytotoxicity was 4.2%.

With `Cc1cc2c(=O)n(Cc3ccco3)c(SCC(=O)NCc3ccco3)nc2s1`, the cytotoxicity was -12.9%.

`COc1ccc(NS(=O)(=O)c2ccc3oc4ccccc4c3c2)cn1`: the cytotoxicity is 35.2%.

As to `COc1ccc(C2=Nn3c(nnc3-c3ccccn3)SC2)cc1OC`, the cytotoxicity was -4.6%.

As for `CCOC(=O)C(CCC#N)(CCC#N)C(=O)OCC`, the cytotoxicity is -1.4%.

In the case of `COc1ccc(C/C(O)=C(\C#N)c2nc3ccccc3s2)cc1`, the cytotoxicity is 46.6%.

For `Cc1ccc(C)c(N(CC(=O)NCc2ccc3c(c2)OCO3)C(=O)CCC(=O)Nc2ccccn2)c1`, the cytotoxicity is -28%.

Take `Cc1ccc(NC(=O)CSc2nccc(=O)[nH]2)c(S(=O)(=O)N2CCOCC2)c1`: the cytotoxicity was 2.7%.

For `CCCCn1c(SCC(=O)Nc2cc(C)on2)nc2ccsc2c1=O`, the cytotoxicity was -1.8%.

In the case of `COC(=O)c1ccc(/C(O)=C(\C#N)c2nc3ccccc3s2)cc1`, the cytotoxicity was 52.1% (active).

With `COc1ccc(Cl)cc1NS(=O)(=O)c1ccc(S(=O)(=O)N2CCCC2)cc1`, the cytotoxicity was 19.4%.

For the compound `Clc1ccc(-n2ncc3c(NCc4ccco4)ncnc32)cc1`, the cytotoxicity was 8.8%.

On to `Cc1nc(CN2CCN(C(=O)NC3(c4ccccc4)CC3)CC2)cs1`, for which the cytotoxicity is -4.3%.

In the case of `COc1ccc(-c2c(C)oc3c(CN4CCN(C)CC4)c(O)ccc3c2=O)cc1`, the cytotoxicity is -6.1%.

`Cc1cc(NC(=O)CSc2nnc3c(C)cc4cc(C)c(C)cc4n23)no1`: the cytotoxicity was 10.3%.

As for `COc1ccc2c(c1OC)C(=O)N1c3ccccc3C(=O)N(c3ccccc3)C21` (centres undefined), the cytotoxicity was 38.7%.

`CCc1nnc(NC(=O)OCc2ccccc2)s1`: the cytotoxicity was -11.2%.

Turning to `CCc1ccc(-c2cn(-c3nc(C)cc(C)n3)c(=N)o2)cc1`, the cytotoxicity is 54.8% (active).

As for `COc1ccc(N/C=C2\CCOC2=O)cc1`, the cytotoxicity was 43.6%.

`CC(=O)NC1CCN(C(=O)N2CCCC2)CC1`: the cytotoxicity is 7.7%.

In the case of `Cc1ccc(-n2nc(C)c3c(-c4cccs4)c(C#N)c(N)nc32)cc1`, the cytotoxicity was 4%.

Consider `Cc1ccccc1CS(=O)(=O)CCC(=O)N1CCN(c2ccc(N3CCOCC3)nn2)CC1`, for which the cytotoxicity was 3.2%.

On to `CCc1oc(C(=O)O)cc1CN(CC)CC`, for which the cytotoxicity was -3.6%.

As for `COc1ccc(C(C)(C)C)cc1NC(=O)Nc1ccc2c(c1)OCO2`, the cytotoxicity was 50.7% (active).

Regarding `CCOc1ccc(-c2nc(N)nc(C)c2-c2ccc(OC)c(OC)c2)c(O)c1`, the cytotoxicity is 9.6%.

For the compound `CCC(C)(C(=O)NC1CCCCC1)N(CC1CCCO1)C(=O)c1ccccn1` (centres undefined), the cytotoxicity is -5.6%.

In the case of `Cc1ccc(CNc2ccc3c(c2)OCO3)c(C)c1`, the cytotoxicity is 64.8% (active).

`COc1ccc(/C(O)=C2/C(=O)C(=O)N(CCCC(=O)O)C2c2ccc(OC)c(OC)c2)cc1` (centres undefined): the cytotoxicity was -0.6%.

`CCOC(=O)c1c(-c2cccs2)csc1NC(=O)CN1CC(C)OC(C)C1` (centres undefined): the cytotoxicity was 60.6% (active).
